PubChem BioAssay (EPA / NIEHS)
Several values for one entry are separate records, joined by “and”; a condition that tells them apart may be missing. Equal entries are not always repeated. Where a structure was tested more than once in an assay, its records may differ in their call. Activity calls are given as the source filed them. The calls were made as follows: active = hit-call score of the fitted dose curve at least 0.9, where 1 is the maximum; inactive = score below 0.9.

Assays:
[1] = ATG_GRE_CIS: Attagene CIS-FACTORIAL HepG2 Assay for human Glucocorticoid Response Elements (GRE) (AID 2282947); settings: HepG2 GRE cis-reporter, Attagene multiplex mRNA; AC50: actives raise or lower the signal unless noted; outcome: actives raise or lower the signal unless noted
Method in brief: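 Transiently transfected HepG2 cells carrying GRE cis-reporter units (endogenous TF activity) dosed 24 h; reporter mRNA quantified by RT-PCR, 6-FAM labelling, HpaI digestion and capillary electrophoresis. Bidirectional fit versus DMSO baseline.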

[2] = ATG_ISRE_CIS: Attagene CIS-FACTORIAL HepG2 Assay for human Interferon Regulatory Factor 1 (IRF1) binding to an Interferon-Stimulated Response Element (ISRE) (AID 2282948); settings: HepG2 ISRE cis-reporter (Attagene), mRNA transcription readout; actives raise or lower the signal
Method in brief: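 HepG2 cells transiently transfected with multiplexed cis-promoter reporter units; after 24 h compound exposure, reporter mRNA quantified by RT-PCR, FAM labelling, HpaI digestion and capillary electrophoresis. Bidirectional fit versus DMSO baseline.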

[3] = ATG_M_32_CIS: Attagene CIS-FACTORIAL HepG2 Assay for M32 Transcription Factor (Internal Marker) (AID 2282949); settings: HepG2 Attagene cis-factorial M32 reporter, mRNA; actives raise or lower the signal;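 also: background control marker of the multiplexed CIS panel rather than a real target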
Method in brief: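 HepG2 cells transiently transfected with multiplexed cis-regulated reporter units, dosed 24 h. Reporter mRNA quantified by RT-PCR, 6-FAM labelling, HpaI digestion and capillary electrophoresis; bidirectional fit vs DMSO.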

[4] = ATG_M_06_CIS: Attagene CIS-FACTORIAL HepG2 Assay for M06 Transcription Factor (Internal Marker) (AID 2282950); settings: HepG2 Attagene CIS-FACTORIAL M06 internal marker reporter; actives raise or lower the signal
Method in brief: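 Terse: HepG2, transient MRTU transfection (FuGene 6), 24 h dosing; total RNA, oligo(dT) RT, PCR, FAM label, HpaI cut, capillary electrophoresis; bidirectional fit vs DMSO baseline; background-control endpoint.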

[5] = biological target: Hypoxia-inducible factor 1-alpha (Homo sapiens) (UniProt Q16665); experiment: ATG_HIF1a_CIS: Attagene CIS-FACTORIAL HepG2 Assay for human Hypoxia Inducible Factor 1 (HIF1A) (AID 2282951); settings: HepG2 Attagene cis-factorial HIF1a reporter transcription; actives raise or lower the signal
Chain of Hypoxia-inducible factor 1-alpha (Homo sapiens) (Q16665 whole entry, looked up): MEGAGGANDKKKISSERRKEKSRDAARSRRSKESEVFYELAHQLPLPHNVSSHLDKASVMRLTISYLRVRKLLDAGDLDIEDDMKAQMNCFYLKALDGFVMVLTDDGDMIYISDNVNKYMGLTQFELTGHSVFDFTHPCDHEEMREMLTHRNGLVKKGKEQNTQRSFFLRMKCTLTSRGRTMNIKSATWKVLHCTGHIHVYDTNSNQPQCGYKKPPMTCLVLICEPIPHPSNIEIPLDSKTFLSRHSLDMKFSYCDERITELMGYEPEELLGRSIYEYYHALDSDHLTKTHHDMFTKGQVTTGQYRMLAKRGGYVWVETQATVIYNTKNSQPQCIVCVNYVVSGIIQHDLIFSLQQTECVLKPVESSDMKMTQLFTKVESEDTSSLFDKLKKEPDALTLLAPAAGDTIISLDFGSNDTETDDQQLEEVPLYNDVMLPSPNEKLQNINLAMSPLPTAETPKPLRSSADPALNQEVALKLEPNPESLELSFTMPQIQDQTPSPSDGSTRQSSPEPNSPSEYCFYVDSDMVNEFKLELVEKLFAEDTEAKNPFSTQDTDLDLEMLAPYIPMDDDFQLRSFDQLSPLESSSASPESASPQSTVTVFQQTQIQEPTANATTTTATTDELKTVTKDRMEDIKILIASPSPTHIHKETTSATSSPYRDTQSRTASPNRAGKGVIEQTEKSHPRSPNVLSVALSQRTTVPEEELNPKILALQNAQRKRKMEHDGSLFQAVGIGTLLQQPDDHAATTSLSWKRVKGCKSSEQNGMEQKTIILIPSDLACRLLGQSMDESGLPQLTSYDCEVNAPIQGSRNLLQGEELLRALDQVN
Method in brief: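 Activity is fitted in both directions relative to DMSO. Reporter transcripts are read by RT-PCR, fluorescent primer extension and capillary electrophoresis after 24 h chemical treatment. The cells are HepG2 carrying transiently transfected cis-element-driven reporter units responding to endogenous factors.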

[6] = biological target: Hepatocyte nuclear factor 6 (Homo sapiens) (UniProt Q9UBC0); experiment: ATG_HNF6_CIS: Attagene CIS-FACTORIAL HepG2 Assay for human Hepatocyte Nuclear Factor 6 (HNF6) (AID 2282952); settings: HepG2 Attagene cis-factorial HNF6 reporter transcription; actives raise or lower the signal
Chain of Hepatocyte nuclear factor 6 (Homo sapiens) (Q9UBC0 whole entry, looked up): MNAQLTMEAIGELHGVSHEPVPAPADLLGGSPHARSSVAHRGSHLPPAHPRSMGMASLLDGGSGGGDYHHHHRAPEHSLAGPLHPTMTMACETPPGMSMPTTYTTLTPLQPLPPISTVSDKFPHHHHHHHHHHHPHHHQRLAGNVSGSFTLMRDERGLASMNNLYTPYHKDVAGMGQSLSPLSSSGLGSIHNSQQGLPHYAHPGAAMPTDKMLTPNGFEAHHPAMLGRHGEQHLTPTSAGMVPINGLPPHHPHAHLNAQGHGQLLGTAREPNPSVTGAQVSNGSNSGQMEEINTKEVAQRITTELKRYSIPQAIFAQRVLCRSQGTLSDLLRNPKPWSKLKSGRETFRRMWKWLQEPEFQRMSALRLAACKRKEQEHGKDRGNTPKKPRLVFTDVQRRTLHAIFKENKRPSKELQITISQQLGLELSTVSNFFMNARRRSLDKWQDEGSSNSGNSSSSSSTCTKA
Method in brief: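 HepG2, transient MRTU transfection (cis promoters); 24 h chemical exposure; total RNA → oligo(dT) RT → PCR → 6-FAM labelling → HpaI cut → CE; bidirectional fit vs DMSO.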

[7] = biological target: Heat shock factor protein 1 (Homo sapiens) (UniProt Q00613); experiment: ATG_HSE_CIS: Attagene CIS-FACTORIAL HepG2 Assay for human Heat Shock Transcription Factor 1 (HSE) (AID 2282953); settings: HepG2 HSE cis-reporter, Attagene RNA transcription; actives raise or lower the signal
Chain of Heat shock factor protein 1 (Homo sapiens) (Q00613 whole entry, looked up, the tested form may be a part): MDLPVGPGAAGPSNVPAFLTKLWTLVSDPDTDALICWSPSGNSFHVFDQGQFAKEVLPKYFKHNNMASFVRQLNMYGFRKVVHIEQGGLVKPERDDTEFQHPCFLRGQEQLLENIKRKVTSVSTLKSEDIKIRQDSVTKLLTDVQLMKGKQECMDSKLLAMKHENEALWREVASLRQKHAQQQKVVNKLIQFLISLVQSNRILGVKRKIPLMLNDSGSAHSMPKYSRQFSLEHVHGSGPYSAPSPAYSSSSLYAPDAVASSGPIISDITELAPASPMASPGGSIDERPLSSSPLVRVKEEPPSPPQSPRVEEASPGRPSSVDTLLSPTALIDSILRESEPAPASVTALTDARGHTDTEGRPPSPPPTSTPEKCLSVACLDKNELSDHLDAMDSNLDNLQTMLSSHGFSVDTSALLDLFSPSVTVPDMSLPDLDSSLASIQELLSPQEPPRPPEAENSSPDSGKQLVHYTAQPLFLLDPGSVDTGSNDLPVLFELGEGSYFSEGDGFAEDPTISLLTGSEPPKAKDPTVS
Method in brief: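 Read-out: fluorescence of reporter-specific RT-PCR fragments separated by capillary electrophoresis. HepG2 carrying transfected cis-element reporter units; 24 h dosing; activity fitted in both directions relative to DMSO baseline.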

[8] = ATG_MRE_CIS: Attagene CIS-FACTORIAL HepG2 Assay for human Metal Responsive Element (MRE) (AID 2282954); settings: HepG2 MRE cis-reporter transcription, Attagene multiplex; actives raise or lower the signal
Method in brief: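 HepG2 cells transiently transfected with cis-element-driven reporter units; mRNA measured 24 h after dosing. Reporter transcripts quantified by RT-PCR, FAM labelling, HpaI digestion and capillary electrophoresis; bidirectional fit versus DMSO.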

[9] = ATG_PBREM_CIS: Attagene CIS-FACTORIAL HepG2 Assay for human Phenobarbital-responsive Enhancer Module (PBREM) (AID 2282955); settings: HepG2 PBREM cis-reporter, Attagene multiplexed transcription; actives raise or lower the signal
Method in brief: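 Endogenous transcription factor activity was read from reporter transcripts in transiently transfected human HepG2 liver cells after 24 h dosing. RT-PCR products were fluorescently labelled, HpaI-cut and sized by capillary electrophoresis; activity fitted bidirectionally against DMSO baseline.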

[10] = biological target: Paired box protein Pax-6 (Homo sapiens) (UniProt P26367); experiment: ATG_Pax6_CIS: Attagene CIS-FACTORIAL HepG2 Assay for human Paired Box 6 (PAX6) (AID 2282956); settings: HepG2 CIS-FACTORIAL PAX6 reporter transcription, RNA readout; actives raise or lower the signal
Chain of Paired box protein Pax-6 (Homo sapiens) (P26367 whole entry, looked up): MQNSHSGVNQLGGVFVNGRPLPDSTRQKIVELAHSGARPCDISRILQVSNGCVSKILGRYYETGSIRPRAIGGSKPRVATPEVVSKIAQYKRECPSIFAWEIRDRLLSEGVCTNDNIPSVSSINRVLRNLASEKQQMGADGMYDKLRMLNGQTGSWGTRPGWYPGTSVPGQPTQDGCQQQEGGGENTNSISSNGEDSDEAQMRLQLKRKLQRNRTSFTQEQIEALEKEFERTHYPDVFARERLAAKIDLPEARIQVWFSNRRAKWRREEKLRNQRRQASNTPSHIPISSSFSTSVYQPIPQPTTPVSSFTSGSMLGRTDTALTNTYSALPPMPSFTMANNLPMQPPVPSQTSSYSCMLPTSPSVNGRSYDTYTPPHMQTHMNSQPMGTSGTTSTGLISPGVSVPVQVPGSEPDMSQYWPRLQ
Method in brief: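 HepG2 cells transiently transfected with multiplexed cis-promoter reporter units (endogenous TF activity) were dosed for 24 h. Reporter mRNA was quantified by RT-PCR, 6-FAM labeling, HpaI digestion and capillary electrophoresis; bidirectional fitting versus DMSO baseline.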

Measured: AC50

O=C1c2ccccc2C(=O)c2c(O)c(O)cc(O)c21
not listed: [10]
inactive: all other assays above

CCC(=O)O
not listed: [8] | [9] | [10]
inactive: all other assays above

Cc1ccc(C(=O)c2ccccc2)cc1
inactive: all assays above

Brc1cc(Br)c(Oc2c(Br)cc(Br)c(Br)c2Br)cc1Br
not listed: [10]
inactive: all other assays above

CCCCCCCCCCCC(=O)NCCCN(C)C
active: [1] 14.9 µM | [2] 16.9 µM | [5] 18.1 µM | [7] 17.5 µM | [8] 19.8 µM
inactive: [3] | [4] | [6] | [9]

O=C(NCc1ncc(C(F)(F)F)cc1Cl)c1c(Cl)cccc1Cl
inactive: all assays above

c1ccc(CNc2ncnc3c2ncn3C2CCCCO2)cc1 (stereo unspecified)
active: [9] 23.3 µM
not listed: [10]
inactive: all other assays above

NC(=NCCCCCCN=C(N)/N=C(\N)Nc1ccc(Cl)cc1)/N=C(\N)Nc1ccc(Cl)cc1
inactive: [1] | [2] | [3] | [4] | [5] | [7] | [9] | [10]
active: [1] 23.2 µM and 25.6 µM | [2] 5.9 µM and 6.55 µM | [3] 23.4 µM and 23.8 µM | [8] 2.62 µM and 2.68 µM and 1.87 µM | [9] 4.31 µM

CCOC(C)=O
not listed: [10]
inactive: all other assays above

O=C(C=C(O)C(F)(F)F)C(F)(F)F
inactive: all assays above

CCc1cccc(CC)c1N(COC)C(=O)CS(=O)(=O)O
active: [9] 8.56 µM
inactive: all other assays above

O=P(O)(O)CCC(F)(F)C(F)(F)C(F)(F)C(F)(F)C(F)(F)C(F)(F)F
inactive: all assays above

CC(C)(C)c1ccc(O)c(O)c1
active: [5] 26.1 µM and 25.9 µM and 25.5 µM | [7] 133 µM [middle of 5 runs]
inactive: [1] | [2] | [3] | [4] | [5] | [6] | [9]

O=C(O)C(F)(F)OC(F)(F)C(F)(F)OC(F)(F)C(F)(F)OC(F)(F)C(F)(F)C(F)(F)C(F)(F)F
inactive: [1] | [3] | [4] | [5] | [7] | [9]
active: [2] 24.6 µM and 26 µM | [5] 28.2 µM | [7] 23.7 µM | [8] 31.4 µM and 28.9 µM | [10] 25.9 µM and 29.1 µM

C[C@]12CC[C@@H]3c4ccc(O)cc4CC[C@H]3[C@@H]1CC[C@@H]2OC(=O)CCC1CCCC1
active: [3] 164 µM | [6] 125 µM
inactive: all other assays above

OCC1CCC(CO)CC1 (stereo unspecified)
inactive: all assays above

CC(C)C=O
active: [5] 157 µM
inactive: [1] | [2] | [3] | [4] | [5] | [6] | [8] | [9] | [10]

CN(CCO)S(=O)(=O)C(F)(F)C(F)(F)C(F)(F)C(F)(F)C(F)(F)C(F)(F)C(F)(F)C(F)(F)F
inactive: all assays above

CCOCCOCC
not listed: [10]
inactive: all other assays above

CCCCCCCCCCCCCC[n+]1ccccc1
not listed: [10]
inactive: all other assays above

CCN(CC)CC
not listed: [10]
inactive: all other assays above

C=CC(C)(CCC=C(C)C)OC(C)=O (stereo unspecified)
not listed: [10]
inactive: all other assays above

O=C(NO)c1ccccc1
active: [2] 44.4 µM [middle of 4 runs]
not listed: [9] | [10]
inactive: all other assays above

Cc1cncc(C)c1
inactive: all assays above

Cc1cc(C(C)(C)C)c(O)c(C(C)(C)C)c1
inactive: [1] | [2] | [3] | [4] | [5] | [6] | [7] | [9] | [10]
active: [3] 53.6 µM | [7] 95.9 µM | [8] 52.9 µM and 91.4 µM

COC(=O)CC(C(C)=O)C(=O)OC (stereo unspecified)
not listed: [10]
inactive: all other assays above

Cc1ccc(N=Nc2c(O)ccc3ccccc23)c(C)c1
active: [5] 13.2 µM | [7] 3.78 µM
inactive: all other assays above

C=C(c1ccc(C(=O)O)cc1)c1cc2c(cc1C)C(C)(C)CCC2(C)C
active: [2] 16.8 µM | [3] 32.2 µM | [7] 16.2 µM and 27.9 µM | [8] 13.8 µM and 23 µM | [9] 30.3 µM | [10] 14.9 µM and 25.3 µM
inactive: [1] | [2] | [3] | [4] | [5] | [9]

O=C(OC(=O)C(F)(F)C(F)(F)F)C(F)(F)C(F)(F)F
inactive: all assays above

O=C(O)CCC(F)(F)C(F)(F)C(F)(F)C(F)(F)C(F)(F)F
inactive: all assays above

COC(=O)C(F)(F)C(F)(F)C(F)(F)F
inactive: all assays above

O=C(O)c1cccc(C(=O)O)n1
inactive: all assays above

CC[N+](CC)(CC)Cc1ccccc1
not listed: [10]
inactive: all other assays above

CCC(C)c1nccnc1OC (stereo unspecified)
inactive: all assays above

c1ccc2c(c1)CCC2
active: [5] 36.5 µM
not listed: [10]
inactive: all other assays above

CCCCCCCCCCCC[N+](C)(C)Cc1ccccc1
inactive: [1] | [2] | [3] | [4] | [5] | [6] | [7] | [8] | [9] | [10]
active: [3] 20.3 µM | [6] 17.6 µM | [7] 18.7 µM

CC(C)(C)C1CCCCC1O (stereo unspecified)
inactive: all assays above

OCCN1CN(CCO)CN(CCO)C1
active: [2] 159 µM | [7] 178 µM | [10] 173 µM
not listed: [8]
inactive: all other assays above

Clc1ccc2c(Cl)ccnc2c1
inactive: all assays above

O=CC(F)(F)C(F)(F)C(F)(F)F
not listed: [8]
inactive: all other assays above

FC1(F)C=CC(F)(F)C1(F)F
inactive: all assays above

O=C(F)C(F)(F)C(F)(F)C(F)(F)C(=O)F
inactive: all assays above

O=C(c1cc(O)c(O)c(O)c1)c1ccc(O)c(O)c1O
active: [5] 53.5 µM
inactive: all other assays above

CCO[Si](CCC1CCC2OC2C1)(OCC)OCC (stereo unspecified)
inactive: all assays above

O=C1OC(=O)C(F)(F)C1(F)F
inactive: all assays above

Cc1cccc2c1ccc1ccccc12
inactive: all assays above
